Screens (PubChem BioAssay)
Most compounds without a hit are left out; they make up all but 8.9% or so of the library.
MCF10A rerep = A quantitative high throughput screen for small molecules that induce DNA re-replication in MCF 10a normal breast cells; MCF 10A DNA re-replication, Hoechst nuclear intensity, 48 h; Potency, µM (doses to about 46.1 µM), for inactives: at the top dose activity, positive = re-replication, most hits filed as activators; 350,000 tested, 2.9% active; AID 624296, 2012; also: potency is read from the fitted curve at half-maximal effect; % of control where 0% means no effect; nearly all actives have a fitted effect of over 50% in size
KB-3-1 tox = qHTS assay for MDR1-selective chemotherapeutics: Primary screen using the parental adenocarcinoma cell KB-3-1; KB-3-1 viability, CellTiter-Glo ATP luminescence, 72 h; Potency, µM (doses to about 46.1 µM), actives largely listed as cytotoxic; 400,000 tested, 1.4% active; AID 1347075, 2019; also: potency is read from the fitted curve at half-maximal effect; % is scaled to controls: 0 for no effect and ±100 for the full control effect; nearly all actives have a fitted effect of over 60% in size
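Multi-concentration cytotoxicity screen in KB-3-1 cells grown in DMEM lacking phenol red with 10% FBS. After 72 h at 37 °C with compound, ATP-dependent luminescence was recorded.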
KB-V1 cytotox = qHTS assay for MDR1-selective chemotherapeutics: Primary screen using the drug-selected MDR subline cells KB-V1. KB-V1 MDR cells viability, CellTiter-Glo, 72 h. Potency, µM (series often up to 46.1 µM), actives largely listed as cytotoxic. 400,000 tested, 3.4% active; also: potency is read from the fitted curve at half-maximal effect; % is scaled to controls: 0 for no effect and ±100 for the full control effect; nearly all actives have a fitted effect of over 60% in size
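Drug-selected KB-V1 cells, grown in DMEM lacking phenol red with 10% FBS, receive compound titrations; after three days at 37 degrees C, surviving cell ATP is quantified by CellTiter-Glo luminescence and responses normalized and curve-fitted.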
SW480 rerep = A quantitative high throughput screen for small molecules that induce DNA re-replication in SW480 colon adenocarcinoma cells | AID 624297, 2012 | 340,000 tested, 1.8% active | SW480 DNA re-replication, Hoechst DNA content imaging, 48 h | Potency, µM (series often up to 46.1 µM), inactives show top-dose re-replication activation, actives largely listed as activators; also: potency is read from the fitted curve at half-maximal effect; % of control where 0% means no effect; nearly all actives have a fitted effect of over 55% in size
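DNA re-replication was detected as more nuclei of elevated Hoechst intensity after 48 hr exposure to compound (23 nL pinned per well of 250 cells).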
DRD3 antagonist = qHTS of D3 Dopamine Receptor Antagonist: qHTS; D(3) dopamine receptor (Homo sapiens), P35462; D3R cells, DiscoveRx beta-arrestin luminescence, antagonist mode; active compounds read low; max response, negative = inhibition, %; 360,000 tested, 2.5% active; in the data active = max response below about -50%; inconclusive = no clear call, values can overlap the other calls; also: % is scaled to controls: 0 for no effect and ±100 for the full control effect
Target sequence (P35462 whole entry, looked up): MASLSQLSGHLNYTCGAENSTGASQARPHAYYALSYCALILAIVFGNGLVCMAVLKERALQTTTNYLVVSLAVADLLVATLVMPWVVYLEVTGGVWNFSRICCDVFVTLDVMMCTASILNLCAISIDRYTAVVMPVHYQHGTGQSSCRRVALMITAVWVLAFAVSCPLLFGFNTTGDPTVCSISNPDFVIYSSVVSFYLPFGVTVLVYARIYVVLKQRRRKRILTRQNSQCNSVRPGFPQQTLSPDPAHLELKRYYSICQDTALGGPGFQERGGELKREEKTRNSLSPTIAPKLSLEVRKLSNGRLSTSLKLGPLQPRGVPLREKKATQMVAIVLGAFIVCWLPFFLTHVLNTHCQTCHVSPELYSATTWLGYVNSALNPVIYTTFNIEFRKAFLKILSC
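Cells plated overnight at 1500 cells/well, then exposed to library compounds with dopamine controls for 90 minutes at 37 degrees C. DiscoveRx reagent added for 30–60 minutes at room temperature; luminescence read, quantitative HTS format.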
DRD3 agonist = qHTS of D3 Dopamine Receptor Agonist: qHTS; D(3) dopamine receptor (Homo sapiens), P35462; D3R DiscoveRx beta-arrestin cells, luminescence, 90 min; max activation, %; 410,000 tested, 0.58% active; AID 652048, 2013; in the data active = max activation above about 30%; also: 0% is about no effect
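Agonist-mode cell screen: cells plated at 1500/well and incubated overnight at 37 °C, then exposed to library compounds for 90 min at 37 °C. Detection reagent was added for 30–60 min at room temperature, and luminescence was read.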
The depositor's hits bear a star; i = inactive; ? = inconclusive; / = not tested or not shown; ! = not confirmed by another sample; [ ] = dose if it differs, or a comment. Unless noted, calls follow the shape of the dose curve; as a rule, active = well fitted curve in the direction sought with a large enough effect; inconclusive = small, poorly fitted or top-dose-only effect, or another doubt; inactive = no such curve, though single readings can be large; an effect the other way counts as inactive or inconclusive.

SMILES | MCF10A rerep | KB-3-1 tox | KB-V1 cytotox | SW480 rerep | DRD3 antagonist | DRD3 agonist
Cc1cc(NC(=O)CSc2nnc(C3COc4ccccc4O3)n2C)no1 (stereo unspecified) | -18% | i | i | -2% | -21 | -2
Cc1cc(C)nc(NC(=O)c2c(F)c(F)c(F)c(C(=O)Nc3cc(C)cc(C)n3)c2F)c1 | 8.2µM* | ? | i | ? | -8 | 0
Cc1cccc(NC(=O)Oc2ccc(Cl)c3cccnc23)c1 | / | ? | i | / | -120* | -30
Cc1cccc(OCCN2C(=O)C(=O)c3cc(C)ccc32)c1 | 18µM* | ? | ? | ? | -27 | -13
COCCCNC(=O)c1cc(-c2cccnc2)nc2ccc(S(=O)(=O)N3CCC(C)CC3)cc12 | / | / | / | / | / | 5
c1csc(-c2nnc(Cc3cccc4ccccc34)o2)c1 | 13% | i | 15µM* | -2% | 7 | -6
CN(C)/C=N/c1nc2ncc(-c3ccc(Cl)cc3)c(/N=C/N(C)C)n2n1 | 1% | ? | 6.5µM* | -3% | 4 | -2
O=C(CN1CCSc2ccccc21)N1CCN(c2cccc(Cl)c2)CC1 | / | ? | ? | / | / | -3
CCn1c(O)c(C=Nc2ccccc2)sc1=S | 2% | i | i | 10% | -27 | -5
CCOc1ccc(/C=C2/Sc3ccc(C(=O)N4CCOCC4)cc3N(C)C2=O)cc1OC | ? | i | ? | ? | 0 | 16
Cc1nc2ccc(C(=O)OC(C)C(=O)c3c(C)[nH]c4ccccc34)cc2nc1C (stereo unspecified) | / | i | i | / | / | /
O=C1OC(N2C(=O)CC[C@H]2C(=O)Nc2cccc(F)c2)c2ccccc21 (stereo partly specified) | -57% | i | i | 4.1µM* | -10 | 24
O=C(O)CCC(=O)N1CCN(S(=O)(=O)c2ccc3ccccc3c2)CC1 | 0% | i | i | 9% | -4 | -7
Nc1nc(Nc2ccccc2)sc1C(=O)c1ccccc1 | ? | ? | ? | ? | -3 | -6
CCN(CC)c1ccc(CN2CCCCCC2)cc1 | ? | ? | 18µM* | ? | ? | -23
O=C(Nc1ccccc1C(=O)NC1CC1)c1ccccc1 | -5% | i | ? | -14% | 7 | 0
CCOC(=O)C1=C(CN2CCCCC2)NC(=O)NC1c1cc(C)ccc1C (stereo unspecified) | 5% | i | 10µM*! | -1% | 2 | -6
CCSc1nc(-c2ccccc2)nc(C(Cl)Cl)n1 | 12µM* | 5.2µM* | i | 23% | -10 | -31
CC(C)CCNC(=O)c1cccc(-n2cnc3cccnc32)c1 | / | i | i | / | / | 1
COc1ccc(NC(=S)NCCCn2ccnc2)cc1 | -1% | i | i | 4% | 21 | 0
CCC1(O)CC2CN(CCc3c([nH]c4ccccc34)C(C(=O)OC)(c3cc4c(cc3OC)N(C=O)C3C(O)(C(=O)OC)C(OC(C)=O)C5(CC)C=CCN6CCC43C65)C2)C1 (stereo unspecified) | ? | 0.046µM* | 16µM* | 0.16µM* | -24 | -7
Cc1ccc(NC(=O)c2ccc(-c3nn(C)c(=O)c4ccccc34)cc2)cc1 | 4% | i | 21µM* | -1% | 9 | 2
CN(Cc1nc2ccccc2c(=O)[nH]1)C(=O)c1cc(C2CC2)nn1-c1ccccc1 | 0% | i | i | 9% | -60* | 2
O=C1C(F)=CC(COC(c2ccccc2)(c2ccccc2)c2ccccc2)OC1n1cc(F)c(=O)[nH]c1=O (stereo unspecified) | 2.6µM* | ? | ? | 7.3µM* | -17 | -9
O=C(Nc1cccnc1)c1cc(-c2cccs2)on1 | -5% | i | i | 0% | -61* | -23
